The panel holds about 83,000 compounds, 20% with a hit somewhere; the sample as a whole holds those more often.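 Cell lines were cultured in 96-well plates, exposed to a single compound concentration, and assessed for percent growth 48 hours later.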 A number with no mark means an inactive call. Calls of active or inactive are those of the source. Rule for the calls: active = growth percent below 10; inactive = the rest.

Assay in all cases: NCI-60 one-dose screen, 48 h (100 = growth as untreated, 0 = no growth, -100 = all killed)
In test [1] the test system is MDA-MB-468 breast. To be noted: 10 µM unless noted.
The test system of test [2] is NCI-H226 lung. To be noted: 10 µM.
The subject of test [3] is NCI-H322M lung. The conditions noted are these: 10 µM.
In test [4] the test system is HOP-62 NSCLC. The conditions noted are these: 10 µM.
The test system of test [5] is NCI-H460 lung. To be noted: 10 µM.
Test [6] deals with NCI-H522 lung. To be noted: 10 µM.
Test [7] relates to COLO 205 colon. The conditions noted are these: 10 µM.
The test system of test [8] is DU-145 prostate. To be noted: 10 µM.
For test [9], the system named is K-562 leukemia. The conditions noted are these: 10 µM.
Test [10] relates to SF-539 CNS. To be noted: 10 µM.
Test [11] concerns M14 melanoma. The conditions noted are these: 10 µM.
Test [12] has as its system HCT-15 colon. The conditions noted are these: 10 µM.
In test [13] the test system is HT29 colon. To be noted: 10 µM.
Test [14] concerns SNB-75 CNS. To be noted: 10 µM.
Test [15] deals with SNB-19 CNS. The conditions noted are these: 10 µM.
Test [16] deals with LOX IMVI melanoma. The conditions noted are these: 10 µM.
Test [17] concerns MOLT-4 leukemia. The conditions noted are these: 10 µM.
The test system of test [18] is SR leukemia. To be noted: 10 µM.
Test [19] has as its system RPMI-8226 leukemia. To be noted: 10 µM.
The subject of test [20] is SK-OV-3 ovarian. The conditions noted are these: 10 µM.

Consider `COc1ccc(C(=O)C/C(=C\c2ccc(O)c(OC)c2)C(=O)NN)cc1`, for which the growth in test [1] was 27.6%.
Take `Cn1cc(-c2nnc(N)nc2-c2c[nH]c3ccccc23)c2cc(Br)cnc21`: the growth in test [2] was 17.9%; in [3], 65.2%; in [4], 50.6%; in test [5] it was 42.3%; in test [6], 15.1%; in test [7], 32.4%. Further, the growth in [8] is 77%; in test [9] it was 15.1%; in test [10] it was 50.2%; in [11], 25.1%; in [12], 25.4%; in test [13], 35.6%. Further, the growth in test [14] is 34%; in test [15], 66.6%; in test [16], -75.6% (active); in test [17] it was 2.48% (active); in test [18] it was 8.61% (active); in test [19], 26.6%. Moreover, the growth is 60.6% in test [20] and -3.61% (active) in [1].
In the case of `COc1ccc(C2c3sc4ccc(C)cc4c3Oc3nc[nH]c(=O)c32)cc1` (stereo not drawn), the growth in test [2] was 80.5%; in test [3], 105%; in [4], 69.4%; in test [5], 95.6%; in [6] it was 42.7%; in test [7], 103%. Moreover, the growth in [8] is 105%; in test [9], 36.2%; in test [10], 79.3%; in test [11], 73.2%; in [12], 40.6%; in test [13] it was 112%. The growth is 45.8% in [14]; 75.3% in test [15]; 92.5% in [16]; 77.9% in [17]; 39.4% in test [18]; 90.8% in test [19]. Besides, the growth in [20] is 81.2%; in test [1], 61.3%.
In the case of `O=C1NC2C=CC=CC2/C1=C1/SC(=S)N(C2CC(=O)N(c3ccc(Br)cc3)C2=O)C1=O` (stereo not drawn), the growth in test [2] is 91.3%; in test [3] it was 101%; in test [4], 99.2%; in [5], 100%; in test [6] it was 68.7%; in [7], 104%. Moreover, the growth was 97.5% in [8]; 55.1% in [9]; 93.6% in test [10]; 103% in [11]; 59.3% in test [12]; 98.1% in [13]. Besides, the growth in test [14] is 101%; in [15] it was 93.9%; in [16], 33.8%; in [17], 70.5%; in test [18], 67.9%; in [19], 50%. Also, the results for the growth in [20] and in [1] were 99.1% and 84.2%, respectively.
With `Cc1cccc(C[C@H](NC(=O)Nc2ccc(C)cc2F)C(=O)N[C@@H]2C(=O)N3C[C@H](O)C[C@H]3C(=O)N3CCN(C)C[C@H]3C(=O)N[C@@H](C)C(=O)N3C[C@H](C)C[C@H]3C(=O)O[C@H]2C)c1`, the growth in [1] was 6.46% (active).
Take `Cc1ccc([N+](=O)[O-])c(C)n1`: the growth in [1] is 112%.
Regarding `Cc1ccc(COc2ccc(NC(=O)Nc3ccc(Cl)c(C(F)(F)F)c3)cc2)cc1`, the growth is 75.7% in [2]; 77.4% in test [3]; 97.9% in test [4]; 59.5% in test [5]; 44.9% in test [6]; 76.8% in test [7]. The growth in [8] was 81.5%; in test [9], 66.7%; in test [10] it was 78.7%; in test [11], 93.4%; in [12], 52.2%; in [13] it was 80.6%. Also, the growth in [14] was 72.4%; in [15] it was 75.8%; in test [16], 15.6%; in test [17], 73.5%; in test [18], 55%; in test [19] it was 39.5%. Besides, the figures for the growth in [20] and in [1] were 97.1% and -14.4% (active), respectively.
Regarding `O=C(O)CCN1C(=O)/C(=C/C=C/c2ccc([N+](=O)[O-])o2)SC1=S`, the growth in test [3] is 31%; in test [8], 26.3%; in [9], 11.1%; in test [14], 24.2%; in test [16] it was -100% (active); in test [17], -20.4% (active). Besides, the growth in [18] is 0.111% (active); in test [19], -19.3% (active); in test [20], 63.5%; in test [1], -77.8% (active).
With `O=C(CSc1nc2ccccc2c(=O)n1-c1ccc(Cl)cc1)Nc1ccc(-c2nc3ccc([N+](=O)[O-])cc3[nH]2)cc1`, the growth in [2] was 0.985% (active); in [3], 72.4%; in test [4], 0.0608% (active); in test [5], 21.1%; in [6], 32.7%; in test [7], 11%. Moreover, the growth in test [8] is 44.2%; in [9], 28.9%; in test [10], 28.6%; in test [11], 32.4%; in test [12] it was 56.3%; in test [13], 36.4%. Also, the growth is 34.4% in test [14]; 48.7% in test [15]; -30% (active) in test [16]; 39.5% in test [17]; 38.2% in test [18]; 53% in test [19]. Besides, the growth in [20] is 40.2%; in test [1], -35.6% (active).
Take `COc1ccc(C(=O)COc2ccc(NC(=O)Nc3ccccc3)cc2)cc1`: the growth in test [2] is 87.6%; in test [3], 88.5%; in [4] it was 101%; in [5], 76.6%; in test [6], 58.2%; in test [7] it was 107%. For the same compound, the growth in [8] was 105%; in test [9] it was 94.6%; in [10] it was 97%; in test [11] it was 93.6%; in [12], 80.3%; in test [13] it was 103%. The growth in test [14] is 87.9%; in test [15], 93.3%; in [16] it was 58.9%; in test [17], 73.9%; in [18], 80.6%; in test [19], 93.3%. In addition, the results for the growth in test [20] and in test [1] were 105% and 80.9%, respectively.

For the origin of these results see PubChem BioAssay (NCI).
